# Records with an inconclusive call do not appear. Calls of active or inactive are those of the source. Calls come from the whole dose curve; as a rule, active = well fitted curve in the direction sought with a large enough effect; inconclusive = small, poorly fitted or top-dose-only effect, or another doubt; inactive = no such curve, though single readings can be large; an effect the other way counts as inactive or inconclusive.
# Experiment: Cell Viability - LYMP2-004 (AID 966); note: nearly all actives have a fitted effect of over 65% in size;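 for activity change, negative = cytotoxicity: plate controls were DMSO only for no effect and tetraoctylammonium bromide control for full effect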
# Settings: LYMP2-004 lymphoblastoid cell viability, qHTS; series mostly up to 92.2 µM; activity change, negative = cytotoxicity: at the top concentration
# Method in brief: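 Human lymphoblastoid cells (2500/well) in complete medium were treated with compounds for 24 hr at 37 C, then intracellular ATP was measured by CellTiter-Glo luminescence. AC50 values came from Hill-equation fits of concentration-response data.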
# Potency is the fitted concentration of half-maximal effect.
SMILES,"activity change, negative = cytotoxicity",Potency
O=C(O)C(Br)Br,-26% (inactive),
Cc1ccc(OP(=O)(Oc2ccc(C)cc2)Oc2ccc(C)cc2)cc1,15.2% (inactive),
Oc1c(Cl)c(Cl)cc(Cl)c1Cl,11.4% (inactive),
Nc1ccc(Cc2ccc(N)c(Cl)c2)cc1Cl,8.29% (inactive),
Brc1ccc(Oc2ccc(Br)cc2Br)c(Br)c1,-7.95% (inactive),
O=[N+]([O-])c1c(Cl)c(Cl)c(Cl)c(Cl)c1Cl,-18.1% (inactive),
CN1CSC(=S)N(C)C1,,31.6 µM (active)
CC(C)Br,17.6% (inactive),
O=[N+]([O-])c1ccc(O)c([N+](=O)[O-])c1,7.77% (inactive),
CC(C)[N+](=O)[O-],-21.4% (inactive),
CCCC[N+](=O)[O-],3.72% (inactive),
Cc1cc(-c2cc(C)c(N)c(C)c2)cc(C)c1N,4.86% (inactive),
Nc1cc(Cl)ccc1O,9.62% (inactive),
CCN(N=O)C(N)=O,6.97% (inactive),
N#CC(Cl)(Cl)Cl,2.04% (inactive),
Nc1c(Br)cc([N+](=O)[O-])cc1[N+](=O)[O-],4.98% (inactive),
O=[N+]([O-])c1ccccc1CCl,-16.1% (inactive),
Cc1cc(C)cc(OP(=O)(Oc2cc(C)cc(C)c2)Oc2cc(C)cc(C)c2)c1,22.3% (inactive),
N#CC(Br)Br,-20.4% (inactive),
O=C(O)C(Cl)Br (centres undefined),-5.9% (inactive),
Nc1ccc([N+](=O)[O-])cc1N,11.4% (inactive),
O=C(O)c1cccc(Cl)c1,21% (inactive),
Cc1cc(N=Nc2ccccc2C)ccc1N,3.6% (inactive),
CC(C)(COCC1CO1)COCC1CO1 (centres undefined),-47.9% (inactive),
COc1ccccc1N,1.41% (inactive),
CC(C)(C)OOC(=O)c1ccccc1,-8.47% (inactive),
c1ccc(N=NNc2ccccc2)cc1,13.3% (inactive),
COC(C)(C)C,-17.5% (inactive),

# Experiment: Cell Viability - LYMP2-005 (AID 967);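 note: cells exposed to compound for 24 h at 37 °C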;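 for activity change, negative = viability loss: plate controls were DMSO only for no effect and 92 µM tetraoctylammonium bromide control for full effect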
# Settings: LYMP2-005 lymphoblastoid cell viability; series mostly up to 92.2 µM; activity change, negative = viability loss: at the top concentration
# Method in brief: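 Acute cytotoxicity is scored as a concentration-dependent drop in intracellular ATP in human lymphoblastoid LYMP2-005 cells after 24 h compound treatment. ATP is quantified by luciferase luminescence, and AC50 is derived by Hill-equation modelling.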
SMILES,"activity change, negative = viability loss",Potency
Cc1ccc(OP(=O)(Oc2ccc(C)cc2)Oc2ccc(C)cc2)cc1,-0.695% (inactive),
Oc1c(Cl)c(Cl)cc(Cl)c1Cl,2.49% (inactive),
Nc1ccc(Cc2ccc(N)c(Cl)c2)cc1Cl,-0.608% (inactive),
Brc1ccc(Oc2ccc(Br)cc2Br)c(Br)c1,24.6% (inactive),
O=[N+]([O-])c1c(Cl)c(Cl)c(Cl)c(Cl)c1Cl,-42.1% (inactive),
CN1CSC(=S)N(C)C1,,31.6 µM (active)
ClCC(Cl)Cl,-6.91% (inactive),
CC(C)Br,23.1% (inactive),
O=[N+]([O-])c1ccc(O)c([N+](=O)[O-])c1,16.2% (inactive),
CC(C)[N+](=O)[O-],25.6% (inactive),
CCCC[N+](=O)[O-],19% (inactive),
Cc1cc(-c2cc(C)c(N)c(C)c2)cc(C)c1N,-2.48% (inactive),
Nc1cc(Cl)ccc1O,-17.2% (inactive),
CCN(N=O)C(N)=O,3.93% (inactive),
N#CC(Cl)(Cl)Cl,-2.7% (inactive),
CCCCC(CC)COC(=O)c1ccc(C(=O)OCC(CC)CCCC)c(C(=O)OCC(CC)CCCC)c1 (centres undefined),-10.1% (inactive),
O=C(O)C(Br)CBr (centres undefined),-19% (inactive),
Nc1c(Br)cc([N+](=O)[O-])cc1[N+](=O)[O-],-20.1% (inactive),

SMILES,"activity change, negative = viability loss",Potency
O=[N+]([O-])c1ccccc1CCl,-0.322% (inactive),
Cc1cc(C)cc(OP(=O)(Oc2cc(C)cc(C)c2)Oc2cc(C)cc(C)c2)c1,-19% (inactive),
N#CC(Br)Br,-14.6% (inactive),
O=C(O)C(Cl)Br (centres undefined),-14.7% (inactive),
COP(=S)(OC)SCn1nnc2ccccc2c1=O,2.79% (inactive),
Nc1ccc([N+](=O)[O-])cc1N,1.12% (inactive),
O=C(O)c1cccc(Cl)c1,14.6% (inactive),
Cc1cc(N=Nc2ccccc2C)ccc1N,-13.9% (inactive),
OCCCCO,-16.3% (inactive),
O=[N+]([O-])c1cc(Cl)c(Cl)c(Cl)c1,5.41% (inactive),
CC(C)(COCC1CO1)COCC1CO1 (centres undefined),-67.3% (inactive),
Cc1ccc2c(c1N)C(=O)c1ccccc1C2=O,-13.6% (inactive),
CC(C)(C)OOC(=O)c1ccccc1,-14.2% (inactive),
c1ccc(N=NNc2ccccc2)cc1,10.7% (inactive),
COC(C)(C)C,16.5% (inactive),
C(CCOCC1CO1)COCC1CO1 (centres undefined),-20% (inactive),
O=[N+]([O-])/C=C/c1ccccc1,25.3% (inactive),

# Experiment: Cell Viability - LYMP2-009 (AID 968);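 note: cells exposed to compound for 24 h at 37 °C; nearly all actives have a fitted effect of over 55% in size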;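 for activity change, negative = viability loss: 0% = DMSO alone and the full-kill end = tetraoctylammonium bromide at 92 µM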
# Settings: LYMP2-009 lymphoblastoid cell viability; series mostly up to 92.2 µM; activity change, negative = viability loss: at the top concentration
SMILES,"activity change, negative = viability loss",Potency
O=C(O)C(Br)Br,-17.8% (inactive),
Cc1ccc(OP(=O)(Oc2ccc(C)cc2)Oc2ccc(C)cc2)cc1,-11.1% (inactive),
Oc1c(Cl)c(Cl)cc(Cl)c1Cl,-10.1% (inactive),
Nc1ccc(Cc2ccc(N)c(Cl)c2)cc1Cl,-3.24% (inactive),
Brc1ccc(Oc2ccc(Br)cc2Br)c(Br)c1,0.0229% (inactive),
O=[N+]([O-])c1c(Cl)c(Cl)c(Cl)c(Cl)c1Cl,-11.4% (inactive),
CN1CSC(=S)N(C)C1,,31.6 µM (active)
ClCC(Cl)Cl,-5.34% (inactive),
CC(C)Br,-0.188% (inactive),
O=[N+]([O-])c1ccc(O)c([N+](=O)[O-])c1,-6.44% (inactive),
CC(C)[N+](=O)[O-],-0.0962% (inactive),
CCCC[N+](=O)[O-],-10.7% (inactive),
Cc1cc(-c2cc(C)c(N)c(C)c2)cc(C)c1N,-0.224% (inactive),
CCN(N=O)C(N)=O,-5.49% (inactive),
N#CC(Cl)(Cl)Cl,-7.38% (inactive),
CCCCC(CC)COC(=O)c1ccc(C(=O)OCC(CC)CCCC)c(C(=O)OCC(CC)CCCC)c1 (centres undefined),-10.7% (inactive),
O=C(O)C(Br)CBr (centres undefined),-23.6% (inactive),
Nc1c(Br)cc([N+](=O)[O-])cc1[N+](=O)[O-],-20.7% (inactive),

SMILES,"activity change, negative = viability loss",Potency
Cc1cc(C)cc(OP(=O)(Oc2cc(C)cc(C)c2)Oc2cc(C)cc(C)c2)c1,-20.8% (inactive),
N#CC(Br)Br,,50.1 µM (active)
O=C(O)C(Cl)Br (centres undefined),-12% (inactive),
COP(=S)(OC)SCn1nnc2ccccc2c1=O,-11.1% (inactive),
Nc1ccc([N+](=O)[O-])cc1N,-26.1% (inactive),
O=C(O)c1cccc(Cl)c1,-6.79% (inactive),
Cc1cc(N=Nc2ccccc2C)ccc1N,-19.3% (inactive),
OCCCCO,-3.62% (inactive),
O=[N+]([O-])c1cc(Cl)c(Cl)c(Cl)c1,-12.4% (inactive),
CC(C)(COCC1CO1)COCC1CO1 (centres undefined),-16.6% (inactive),
Cc1ccc2c(c1N)C(=O)c1ccccc1C2=O,-24.1% (inactive),
COc1ccccc1N,-9.79% (inactive),
CC(C)(C)OOC(=O)c1ccccc1,-3.42% (inactive),
c1ccc(N=NNc2ccccc2)cc1,-18.3% (inactive),
COC(C)(C)C,-6.39% (inactive),
C(CCOCC1CO1)COCC1CO1 (centres undefined),-26.7% (inactive),
CN(C)c1ccc(N)cc1,,50.1 µM (active)
O=[N+]([O-])/C=C/c1ccccc1,,50.1 µM (active)

# Source: PubChem BioAssay (NCATS)
